Test results from PubChem BioAssay (Tox21).
Unmarked numbers belong to inactive results. Records with an inconclusive call do not appear. Where a call stands in place of a potency, no number is given. Calls of active or inactive are those of the source. Unless noted, calls come from the whole dose curve; as a rule, active = well fitted curve in the direction sought with a large enough effect in the repeat runs; inconclusive = weak or mixed curves; inactive = flat fitted curve, though single readings scatter.

Key:
[1] = qHTS assay to test for compound auto fluorescence at 535 nm (green) in HEK293 cells (AID 720680)
[2] = qHTS assay to test for compound auto fluorescence at 460 nm (blue) in HEK293 cell free culture (AID 720681)
Outline: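 Blue fluorescence (Ex 405/Em 460 nm, triamterene-equivalent) was read immediately after pin transfer of compound or DMSO into medium (DMEM, 10% FBS) without cells.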

[3] = qHTS assay to test for compound auto fluorescence at 535 nm (green) in HEK293 cell free culture (AID 720682)
Outline: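 Read-out: 485/535 nm fluorescence intensity, calibrated against fluorescein. Medium only (DMEM + 10% FBS, no cells); test compound or DMSO vehicle added by pintool before plate reading.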

[4] = qHTS assay to test for compound auto fluorescence at 590 nm (red) in HEK293 cell free culture (AID 720683)
Outline: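 Red-channel autofluorescence of compounds in culture medium (DMEM, 10% FBS), no cells, measured at 540/590 nm. Rose Bengal sodium is the reference fluorophore for equivalence.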

[5] = qHTS assay to test for compound auto fluorescence at 590 nm (red) in HepG2 cell free culture (AID 720684)
Outline: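 Steps: dispense MEM/10% FBS medium, no cells; pin compound or DMSO vehicle; read red channel, Ex/Em 540/590 nm. Output given as Rose Bengal sodium equivalents.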

[6] = qHTS assay to test for compound auto fluorescence at 460 nm (blue) in HepG2 cell free culture (AID 720685)
Outline: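 Compound (23 nL) or DMSO pinned into cell-free MEM with 10% FBS; blue fluorescence read at 405/460 nm excitation/emission, expressed as auto-fluorescence equivalency to triamterene.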

[7] = qHTS assay to test for compound auto fluorescence at 535 nm (green) in HepG2 cell free culture (AID 720686)
[8] = qHTS assay to test for compound auto fluorescence at 460 nm (blue) in HepG2 cells (AID 720687)
Outline: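 Blue-channel autofluorescence (Ex/Em 405/460 nm, triamterene-equivalent) was measured after 1 hr compound exposure at 37 C, 5% CO2. Cells were HepG2, plated overnight at 37 C in MEM plus 10% FBS.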

[9] = biological target: Glucocorticoid receptor (Homo sapiens) (UniProt P04150); test: qHTS assay to identify small molecule antagonists of the glucocorticoid receptor (GR) signaling pathway (AID 720692; active = well fitted inhibition curve with a large enough effect in the signal ratio in the repeat runs, not every such curve was filed as active; the % refers to the signal ratio; note: potency is the fitted concentration of half-maximal effect)
Sequence of Glucocorticoid receptor (Homo sapiens) (P04150 whole entry, looked up): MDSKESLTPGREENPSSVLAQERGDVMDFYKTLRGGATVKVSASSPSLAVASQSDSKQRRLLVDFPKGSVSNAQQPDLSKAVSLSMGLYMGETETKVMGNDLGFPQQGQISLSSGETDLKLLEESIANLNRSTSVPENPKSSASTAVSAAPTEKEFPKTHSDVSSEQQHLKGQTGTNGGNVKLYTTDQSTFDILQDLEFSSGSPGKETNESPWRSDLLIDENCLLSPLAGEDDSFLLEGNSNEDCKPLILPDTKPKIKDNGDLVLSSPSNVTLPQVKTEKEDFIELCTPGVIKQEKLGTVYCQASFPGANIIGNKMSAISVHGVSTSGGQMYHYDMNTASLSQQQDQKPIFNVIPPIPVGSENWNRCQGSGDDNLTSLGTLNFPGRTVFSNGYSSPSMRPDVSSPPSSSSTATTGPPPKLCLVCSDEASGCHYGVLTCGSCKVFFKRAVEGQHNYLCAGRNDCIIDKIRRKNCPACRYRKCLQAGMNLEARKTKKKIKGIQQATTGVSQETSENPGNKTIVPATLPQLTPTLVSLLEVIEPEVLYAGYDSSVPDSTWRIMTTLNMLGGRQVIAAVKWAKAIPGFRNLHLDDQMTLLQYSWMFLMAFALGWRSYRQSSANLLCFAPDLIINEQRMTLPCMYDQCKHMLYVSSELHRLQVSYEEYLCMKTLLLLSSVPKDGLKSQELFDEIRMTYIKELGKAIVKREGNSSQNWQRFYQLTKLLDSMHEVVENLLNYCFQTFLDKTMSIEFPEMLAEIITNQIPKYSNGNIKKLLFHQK
Outline: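 Cells plated, rested 4 h at 37 C/5% CO2; compounds in DMSO pin-transferred; dexamethasone added to 5 nM final; 18 h at 37 C; B/G FRET substrate added, 2 h room temperature; fluorescence measured.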

[10] = biological target: Glucocorticoid receptor (Homo sapiens) (UniProt P04150); test: qHTS assay to identify small molecule agonists of the glucocorticoid receptor (GR) signaling pathway (AID 720691; active = well fitted activation curve with a large enough effect in the signal ratio in the repeat runs, not every such curve was filed as active; the % refers to the signal ratio)
Outline: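 Agonist mode in a HeLa line carrying a GRE-controlled beta-lactamase reporter. Compounds act for 18 h at 37 C before a 2 h room-temperature FRET substrate step and fluorescence reading.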

| SMILES | outcome [1] | Potency [2] | outcome [3] | outcome [4] | outcome [5] | Potency [6] | outcome [7] | Potency [8] | Potency [9] | Potency [10] | fluorescence, % of fluorescein [1] | fluorescence, % of fluorescent control [2] | activity change [3] | fluorescence, % of fluorescent control [4] | fluorescence, % of Rose Bengal [5] | fluorescence, % of fluorescent control [6] | fluorescence, % of fluorescent control [8] |
| --- | --- | --- | --- | --- | --- | --- | --- | --- | --- | --- | --- | --- | --- | --- | --- | --- | --- |
| Cn1cc(C2=C(c3cn(C4CCN(Cc5ccccn5)CC4)c4ccccc34)C(=O)NC2=O)c2ccccc21 | inactive | inactive | inactive | inactive | inactive | inactive | inactive | inactive | 1340 nM (active) | – | – | – | – | – | – | – | – |
| COc1cc(N)c(Cl)cc1C(=O)NC1CN2CCC1CC2 (configuration not stated) | inactive | inactive | inactive | inactive | inactive | inactive | inactive | inactive | inactive | inactive | – | – | – | – | – | – | – |
| C[C@]12CC[C@H]3[C@@H](CCC4=CC(=O)CC[C@@]43C)[C@@H]1CC[C@@H]2O | inactive | inactive | inactive | inactive | inactive | inactive | inactive | inactive | 2440 nM (active) | inactive | – | – | – | – | – | – | – |
| C=CCC1=C(C)C(OC(=O)C2C(C=C(C)C)C2(C)C)CC1=O (configuration not stated) | inactive | inactive | inactive | inactive | inactive | inactive | inactive | inactive | – | inactive | – | – | – | – | – | – | – |
| COP(=S)(OC)Oc1cc(Cl)c(Br)cc1Cl | inactive | inactive | inactive | inactive | inactive | inactive | – | inactive | – | – | – | – | – | – | – | – | – |
| c1ccc(Nc2ccc3ccccc3c2)cc1 | inactive | inactive | inactive | inactive | inactive | inactive | inactive | inactive | inactive | inactive | – | – | – | – | – | – | – |
| Cc1cc(C)cc(OP(=O)(Oc2cc(C)cc(C)c2)Oc2cc(C)cc(C)c2)c1 | inactive | inactive | – | inactive | inactive | inactive | inactive | inactive | – | inactive | – | – | – | – | – | – | – |
| CC[C@H](C)[C@H]1O[C@]2(C=C[C@@H]1C)C[C@@H]1C[C@@H](C/C=C(\C)[C@@H](O[C@H]3C[C@H](OC)[C@@H](O[C@H]4C[C@H](OC)[C@@H](O)[C@H](C)O4)[C@H](C)O3)[C@@H](C)/C=C/C=C3\CO[C@@H]4[C@H](O)C(C)=C[C@@H](C(=O)O1)[C@]34O)O2 | inactive | inactive | – | inactive | inactive | inactive | inactive | inactive | 23900 nM (active) | inactive | – | – | – | – | – | – | – |
| Clc1ccc(CSC(Cn2ccnc2)c2ccc(Cl)cc2Cl)cc1 (configuration not stated) | – | – | – | – | – | – | – | – | – | – | -0.0144% [at 18.6 µM] | 0.0923% [at 18.6 µM] | -0.0182% [at 18.6 µM] | 0.289% [at 18.6 µM] | -0.065% [at 18.6 µM] | 0.0769% [at 18.6 µM] | 0.0355% [at 18.6 µM] |
| COC12CC[C@@]3(C[C@@H]1C(C)(O)C(C)(C)C)[C@H]1Cc4ccc(O)c5c4[C@@]3(CCN1CC1CC1)[C@H]2O5 (some centres not stated) | inactive | inactive | inactive | inactive | inactive | inactive | – | inactive | – | – | – | – | – | – | – | – | – |
| Fc1ccc(Oc2ccnc3cc(Cl)cc(Cl)c23)cc1 | inactive | inactive | – | inactive | inactive | inactive | inactive | inactive | – | inactive | – | – | – | – | – | – | – |
| O=S(=O)(c1ccc(Cl)cc1)c1ccc(Cl)cc1 | inactive | inactive | inactive | inactive | inactive | inactive | – | inactive | – | inactive | – | – | – | – | – | – | – |
